Screening results (PubChem BioAssay)
ssDAF-12 act: activators of S. stercoralis DAF-12 nuclear receptor. HEK293 ssDAF-12/GRIP1 lit1-tk-luc reporter, luminescence; % of 3 µM dafachronic acid response. activation, % at 6.8 µM. hit rate 1% among 370,000;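 active = activation above the mean over all tested compounds plus 3 SD, cut at about 0.9% in these data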;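 note: 0% = DMSO-only wells and 100% = 3 µM delta7-dafachronic acid wells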
hgDAF-12 ag: agonists of H. glycines DAF-12 nuclear receptor; HEK293 GAL4-hgDAF12 UAS-luciferase reporter, agonist luminescence; normalized to butyrate control; activation, % at 6.8 µM; hit rate 1.8% among 370,000; AID 687014;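 active = activation above a cutoff set at the mean of all screened compounds plus 3 SD, cut at about 10% in these data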;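 note: 0% = DMSO wells and 100% = sodium butyrate wells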
DAX1 inh-1: DAX1 (NR0B1) inhibition, primary screen | HEK293T StAR-luciferase reporter, SF-1/DAX-1 repression relief | inhibition, % at 6.8 µM | hit rate 1.1% among 370,000 | AID 652010;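 active = inhibition above the mean over all tested compounds plus 3 SD, cut at about 3.6% in these data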;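 note: 0% = DAX-1 cells with DMSO and 100% = cells lacking DAX-1 with DMSO; higher inhibition means more luminescence from relief of DAX-1 repression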
DAX1 inh-2: inhibitors of human orphan nuclear receptor DAX1 (NR0B1) | hit rate 0.99% among 340,000 | inhibition, % at 6.75 µM | HEK293 Gal4-DAX1 luciferase reporter, luminescence | AID 504766 | P51843;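 active = inhibition above the mean over all tested compounds plus 3 SD, cut at about 4.2% in these data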;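 note: 0% = DAX1-transfected cells with DMSO and 100% = empty-vector control cells with DMSO; inhibition shows as a rise in luminescence from relieved DAX1 repression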
Target sequence (P51843 207-470 limits assumed): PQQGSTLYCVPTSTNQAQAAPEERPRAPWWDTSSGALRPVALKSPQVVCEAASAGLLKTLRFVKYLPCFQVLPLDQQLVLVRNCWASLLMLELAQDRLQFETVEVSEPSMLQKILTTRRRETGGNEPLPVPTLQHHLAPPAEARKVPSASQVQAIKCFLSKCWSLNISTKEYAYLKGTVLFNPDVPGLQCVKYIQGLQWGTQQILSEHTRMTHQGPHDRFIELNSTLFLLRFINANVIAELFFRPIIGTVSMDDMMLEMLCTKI
hcDAF-12 act: H. contortus DAF-12 activation, primary screen; HEK293 hcDAF-12 lit1-tk-luc reporter, luminescence; 0% DMSO, 100% Δ7-dafachronic acid; activation, % at 6.8 µM; hit rate 1.4% among 370,000; AID 652067;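 active = activation above the mean of all tested compounds plus 3 SD, cut at about 5.5% in these data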;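 note: 100% = response to 3 µM Δ7-dafachronic acid high control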
hgDAF12 ag: hgDAF-12 agonism, confirmation assay; shares compounds with hgDAF-12 ag; HEK293 GAL4-hgDAF12 luciferase reporter, agonist mode; percent of butyrate response; activation, % at 6.8 µM; hit rate 80% among 3,300;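 active = mean activation over triplicate wells above the hit cutoff derived from the earlier primary screen, cut at about 11% in these data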;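 note: 0% = DMSO low control and 100% = 2 mM sodium butyrate high control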
LXRb DAF12 ctr: activates human LXR-beta, counter-screen for DAF-12 agonists; 3,300 tested, under 10 active; HEK293 Gal4-LXR luciferase reporter, 24 h; activation, % at 6.8 µM; shares compounds with hgDAF-12 ag;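 active = mean activation of the triplicate above a set limit carried over from the primary screen, none filed active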
Numbers without * were called inactive; . = no result given. Sampled rows, rich in hits. Any-hit rate of the full collection: about 4.1%.

SMILES	ssDAF-12 act	hgDAF-12 ag	DAX1 inh-1	DAX1 inh-2	hcDAF-12 act	hgDAF12 ag	LXRb DAF12 ctr
CCc1nc(Nc2ccncc2)c2oc3ccccc3c2n1	-0.7	19.3*	-0.5	0.8	0.7	8.2	0.1
O=C(Nc1cccc([N+](=O)[O-])c1)Nc1ccc2c(c1)OCCO2	0.3	13.3*	1.8	2.8	3.5	17.5*	0.8
Cc1ccc(S(=O)(=O)Nc2ccccc2[N+](=O)[O-])cc1	-1.4	27.8*	-1.6	.	-0.5	1.0	0.0
COc1cccc(CNc2nc3ccccc3n2C)c1O	1.8*	14.6*	2.4	4.2	5.3	19.2*	0.8
Cc1ccc(N=Nc2ccc(O)cc2)c(Br)c1	0.6	15.3*	2.9	2.4	5.5	15.6*	0.9
CCc1ccc(OCc2ccc(C(=O)OC)o2)cc1	-0.7	16.8*	1.4	3.6	3.5	13.6*	0.6
Cc1cc(N2CCN(Cc3ccccc3)CC2)n2nc(C)nc2n1	-1.0	0.0	1.4	.	0.9	.	.
N[C@H]1CC[C@@H]2SC[C@@H](C(=O)O)N2C1=O	-0.6	-0.1	-0.6	.	0.5	.	.
O=C(C1CCN(Cc2ccc(OCc3ccccc3)cc2)CC1)N1CCCC1	-1.3	2.0	-0.8	-0.9	0.2	.	.
O=C(Nc1nnc([C@H]2C[C@H](O)[C@@H](CO)O2)s1)c1cccc(C(F)(F)F)c1	-0.9	-0.5	0.9	.	-1.7	.	.
COc1cc2ccccc2cc1C(=O)Nc1ccc(Cc2ccncc2)cc1	-1.8	0.8	-2.5	-1.5	-0.2	.	.
O=C(N/N=C/c1cn(-c2ccccc2)nc1-c1cc2ccccc2o1)c1c[nH]c2ccccc12	0.5	19.0*	1.6	0.9	3.8	12.8*	0.7
Cc1cccc(C)c1N1C(=O)c2ccccc2NC(=O)C1C(=O)Nc1ccc(N2CCOCC2)cc1 (stereo unspecified)	-1.6	0.6	1.4	.	-1.0	.	.
CCCN1C=CC(=CC=C(C#N)C#N)C=C1	-0.6	0.0	0.6	-0.9	2.1	.	.
O=c1c2c(nc3cc(-c4ccc(F)cc4)[nH]n13)CCC2	-0.2	15.0*	4.1*	1.2	6.4*	16.8*	1.0
O=C(NC(=S)Nc1ccc(F)cc1)c1ccc2c(c1)OCCO2	-0.1	17.0*	3.7*	2.5	3.9	10.6*	0.6
CCc1cc2cc(C(=O)Nc3ccccc3F)sc2s1	0.4	14.8*	3.2	3.5	6.4*	17.7*	1.2
CNC(=O)CCc1nc(-c2ccc(C(C)C)cc2)no1	-0.1	5.4	.	.	0.5	.	.
Cc1nn(-c2ccccc2)c(/N=C/c2ccccc2O)c1-c1ccccc1	0.0	15.2*	2.6	1.8	1.6	11.4*	0.3
COc1ccc2oc(C(=O)Nc3nc4ccccc4[nH]3)c(C)c2c1	0.5	24.6*	4.2*	2.0	5.0	17.8*	1.0
O=C(CC1CCCC1)N1CC[C@H]2[C@H](CCCN2Cc2ccccc2)C1	-1.4	-0.7	0.6	.	0.4	.	.
O=C(Nc1ccccc1)Nc1ccc(F)cc1F	-1.5	3.3	0.6	-0.2	0.1	.	.
CCC[C@H]1[C@@H](NC(=O)c2cccc(Cl)c2)CC[C@@]23CCCN2C(=O)CCC[C@@H]13	-0.7	-2.0	.	.	-0.6	.	.
Cc1nnc(SC(C)C(=O)Nc2ccc3ccccc3c2)n1C (stereo unspecified)	-0.4	-2.8	0.6	1.4	0.9	.	.
CCC(=O)Nc1sc(C(=O)Nc2ccccc2OC)c(C)c1C(=O)OC	-0.5	1.6	-0.3	0.1	2.0	.	.
SMILES	ssDAF-12 act	hgDAF-12 ag	DAX1 inh-1	DAX1 inh-2	hcDAF-12 act	hgDAF12 ag	LXRb DAF12 ctr
O=C(NC1CCS(=O)(=O)C1)Oc1ccccc1 (stereo unspecified)	-1.0	2.6	-0.1	-0.1	0.5	.	.
CSc1cccc(NC(=O)CNS(=O)(=O)c2ccccc2)c1	-1.2	2.2	-0.7	-0.7	-1.1	.	.
Cn1nnc2cc(C(=O)Nc3ccc4ccccc4c3)ccc21	0.1	15.4*	2.5	1.4	1.8	16.7*	0.7
O=c1[nH]cnc2cc(-c3ccccc3)sc12	-0.8	13.4*	1.5	0.1	1.2	11.5*	0.5
COc1cccc(-n2c(O)c(C=NCc3ccccn3)c3ccccc3c2=O)c1	-1.3	-1.7	0.0	-3.3	-2.4	.	.
O=C(NCCc1cccc(F)c1)c1cc2ccccn2n1	-0.3	13.6*	3.1	.	0.7	12.5*	0.4
Cc1ccc(/C=C/c2nnc(-c3cccs3)o2)cc1	-0.2	15.5*	4.4*	-0.3	2.9	16.4*	0.8
